# This excerpt belongs to a sample that is enriched for hits.
# mHTT CaM bind = mutant huntingtin-calmodulin interaction inhibitors – biochemical, AlphaScreen, primary screen | P42858 | AlphaScreen His-mHTT/GST-CaM binding, luminescence | inhibition, % at 15 µM | hit rate 3.6% among 190,000 | AID 1671202, 2021;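 also: 0% = both proteins with DMSO and 100% = one protein alone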
# Pf apPOL block = Pf-apPOL inhibitors, biochemical, fluorescence. Recombinant Pf-apPOL, molecular beacon fluorescence, 1.5 h. inhibition, % at 10 µM. hit rate 0.25% among 210,000
# Active calls of the source: *; . = not tested or not shown. Rule as the data show it: active = inhibition above about 50%; inactive = the rest.
SMILES,mHTT CaM bind,Pf apPOL block
O=C(NC1(c2nc(-c3ccccc3)no2)CCCCC1)c1ccccc1F,-10.6,-2.4
CCCCc1c(C)c(C#N)c2nc3ccccc3n2c1NCCN1CCOCC1,-8.0,2.4
O=C(NCC(O)c1cccc2ccccc12)Nc1ccccc1C(F)(F)F (centres undefined),-12.9,-7.8
CN(C)c1ccc(C=NNC2=NCCN2)cc1,.,-2.9
COc1cc(N2CN=c3s/c(=C\c4ccccc4)c(=O)n3C2)cc(OC)c1OC,35.0,-8.0
c1ccc(-c2ccc(C3CC(c4cccs4)n4ncnc4N3)cc2)cc1 (centres undefined),55.0*,-8.2
Cc1cccc(-n2ccnc2SCC(=O)Nc2cccc(C(F)(F)F)c2)c1,49.0,-4.6
COc1ccc(/C=C2\C=C(c3ccccc3)N(c3ccc(N(C)C)cc3)C2=O)cc1,36.0,2.4
Cn1nc(C(=O)NCc2ccccc2)c2c1CCN(C(=O)c1c(F)cccc1F)C2,1.7,3.9
NC(=O)CSc1nc2ccccc2n1CCOc1ccc(Cl)cc1,64.3*,2.0
N#CC1=C(N)OC2=C(CCCC2)C1c1ccc(F)cc1 (centres undefined),8.8,-6.8
Nc1nnc(SCC(=O)Nc2ccc3c(c2)OCO3)s1,.,-9.6
O=C(Nc1ccccc1C(=O)NC1CCCCC1)c1ccc(CN2CCOCC2)cc1,-0.8,0.5
COc1ccc(NC(=O)CCOc2ccccc2)c(OC)c1,2.3,-137.9
O=C(Nc1ccc(F)cc1F)N1CCC2(CC1)Nc1ccccc1-n1cccc12,53.9*,6.9
CS(=O)(=O)N(Cc1ccccc1Cl)c1ccc(C(N)=O)cc1,-5.0,-4.1
CCC(=O)Nc1cccc(-c2noc(C3CCCN(C(=O)c4ccc(Cl)cc4)C3)n2)c1 (centres undefined),10.6,-4.2
O=C(Cc1csc(NC(=O)c2ccsc2)n1)Nc1cccnc1,0.8,-5.0
c1ccc(-c2nnc3n2C2(CCCC2)Cc2ccccc2-3)cc1,-2.3,2.6
O=C(CN1CCc2ccccc2C1C(=O)N1CCCCC1)NCc1ccc(F)cc1Cl (centres undefined),0.0,-8.1
CC(=O)Nc1ccc(N2C(=O)CC(NCCc3ccccn3)C2=O)cc1 (centres undefined),54.0*,-14.9
Cc1cccc([C@H]2[C@@H]3C=CC(C)C[C@@H]3C(=O)N2Cc2ccccc2)c1 (some centres undefined),66.5*,-7.2
O=C1NC(=Nc2ccc(F)cc2)S/C1=C/c1ccco1,68.0*,0.8
CCCCc1nc(S(=O)(=O)c2ccc(C)cc2)c(N(C)C)o1,1.0,-3.7
Nc1ccc(Cc2ccc(N)c(O)c2)cc1O,86.7*,59.5*
SMILES,mHTT CaM bind,Pf apPOL block
OC[C@H]1O[C@@H](n2cnc3c(NC4CCCCC4)ncnc32)[C@H](O)[C@@H]1O,.,8.5
O=C(Nc1c(C(=O)Nc2ccc(F)cc2)cnn1-c1ccccc1)c1ccccc1F,7.0,0.1
Cc1cccc(CNC(=O)c2nn(C)c3c2CN(C(=O)C(C)C)CC3)c1,41.0,66.9*
CCc1ccc(C2CC(c3cccc(OC)c3OC)n3ncnc3N2)cc1 (centres undefined),26.0,2.1
COCCCNC(=O)C1CCN(c2cncnc2N2CCCCC2)CC1,5.0,-1.0
O=C(c1ccco1)N1CCCC(c2ccnc(Nc3ccccc3F)n2)C1 (centres undefined),56.3*,0.7
CCCC(=O)NC(c1ccc(OC)c(OC)c1)c1cc(Cl)c2cccnc2c1O (centres undefined),25.0,-49.7
FC(F)(F)c1cnc(N=CN2CCOCC2)c(Cl)c1,.,-10.7
Fc1ccccc1-c1nnn(Cc2ccccc2Cl)n1,-39.0,-7.6
CC1CCN(CCCNc2ccc(-c3nc(-c4ccc(F)cc4)no3)cn2)CC1,34.8,-4.2
N#CC1=C(N)SC(N)=C(C#N)C1c1ccc(Cl)cc1,32.0,12.6
O=C(C1CCC1)N1CCCC(c2ccnc(Nc3ccccc3)n2)C1 (centres undefined),24.2,-2.5
COCCN1CCC(N2CCCN(C(=O)c3nn(C)c4ccccc34)CC2)C1=O (centres undefined),9.9,2.2
Cn1ccc2c(N3CCCC3)cc3c(c21)C1CCC3C1 (centres undefined),25.0,0.9
CCc1ccccc1Nc1nc(-c2ccccn2)cs1,99.0*,-1.8
COc1ccccc1Nc1nc(-c2sc(N)nc2C)cs1,74.0*,-0.6
CC(=O)c1sc(=S)n(CCc2ccc(Cl)cc2)c1C,.,-10.2
Oc1cccc(C=Nc2c(-c3ccco3)nc3ccccn23)c1,49.0,8.5
CCC(CC)C(=O)N1CCc2c(c(C(=O)NCc3cccc(C)c3)nn2C)C1,20.9,-2.3
COc1cc(C2CC(=O)Oc3c(C(CCN4CCOCC4)c4ccc(N(C)C)cc4)c(OC)cc(OC)c32)cc(OC)c1OC (centres undefined),64.6*,-3.6
Cc1ccc(C2CC(c3ccccc3)n3ncnc3N2)cc1 (centres undefined),-6.4,-2.5
NS(=O)(=O)c1ccc(NC(=O)c2ccc(F)cc2)cc1,2.1,-1.1
COCCNC(=O)CN1C(=O)/C(=C/c2ccc(Cl)cc2)Sc2ccccc21,11.0,-5.1
CC(C(=O)Nc1nncs1)N1C(=O)c2ccccc2C1=O (centres undefined),9.0,-2.5
CCOC(=O)N1CCC2(CC1)N=C(c1ccc(OCC)cc1)CC(c1ccccc1O)N2 (centres undefined),20.6,2.5
SMILES,mHTT CaM bind,Pf apPOL block
CCC(C(=O)O)N1C(=O)C(=CC=Cc2ccco2)SC1=S (centres undefined),41.3,93.5*
O=C(Cc1nnc(-c2ccc3ncccc3c2)o1)Nc1ccc(Cl)cc1,0.1,-3.2
COc1cccc(CNC(=O)c2c[nH]n3c(=O)c(Cl)c(C)nc23)c1,52.0*,-6.8
CCN1CCN(CC(=O)N2N=C(c3ccccc3Cl)CC2c2cccn2C)CC1 (centres undefined),82.2*,-2.7
O=C(Nc1ccc(S(=O)(=O)N2CCOCC2)cc1)C(F)(F)F,1.0,-0.1
CCOC(=O)c1cnc2nc(C)ccc2c1Nc1ccc(Cl)cc1,65.7*,-8.4
N#Cc1nc(COc2ccccc2Cl)oc1N1CCCCC1,19.0,-5.3
Cc1ccccc1CNC(=O)c1csc(-c2cn(C)c3ncccc23)n1,71.8*,-1.3
O=C(Nc1cc(Br)cc2cccnc12)c1ccccc1Br,-4.0,-4.9
COCCC1CCN(C(=O)c2ccccc2OC)CC1,-3.3,-2.2
CC1=C(C(=O)Nc2cccc(C(F)(F)F)c2)C(c2ccccc2)C2=C(CCCC2=O)N1 (centres undefined),36.0,-2.2
Cc1ccc(-c2ccc(CN3C(C(C)C)C(=O)N(Cc4cn(CC5CCCCC5)nn4)CCS3(=O)=O)cc2)cc1 (centres undefined),17.1,2.7
CCCC(=O)NC(c1ccco1)c1cc(Cl)c2cccnc2c1O (centres undefined),43.0,12.9
COc1ccc(N2CCN(c3ncc4c(n3)CCN(Cc3ccc(F)cc3)C4)CC2)cc1,56.9*,-4.5
Cc1cc([N+](=O)[O-])nn1CC(=O)Nc1cc(Oc2cccc(C(F)(F)F)c2)cc([N+](=O)[O-])c1,5.0,-0.7
CCn1cc2c3c(cccc31)CN(C(=O)COc1ccccc1)CC2,75.5*,-8.2
Cc1nc2c(C(=O)NCc3ccco3)cnn2c(C)c1Cc1cccc(Br)c1,51.0*,-6.6
O=C(c1ccc2c(c1)C1C=CCC1C(c1ccc([N+](=O)[O-])cc1)N2)N1CCCCCC1 (centres undefined),95.5*,-1.7
COc1ccc(C2CC(O)(c3ccccc3)Oc3c(C)ccc(C(C)C)c32)cc1 (centres undefined),54.7*,1.6
O=C(NC(Nc1cccc([N+](=O)[O-])c1)C(Cl)(Cl)Cl)c1cccc([N+](=O)[O-])c1 (centres undefined),54.0*,-2.4
